These results are taken from PubChem BioAssay.

Structures are written as SMILES. Calls of active or inactive are those of the source. Unless noted, how the calls were made is not given here.

Assay [1] deals with Wnt5a (protein binding on small-molecule microarray). Put plainly: Wnt5a binders on small-molecule microarray, primary screen, biophysical, 635/667 nm fluorescence (AID 1142).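 Further: fluorescence read at 667 nm with signal to noise per printed feature.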 Particulars: 635 nm fluorescence, higher = more signal.
The nature of assay [2]: cell viability in Huh7 cells, primary screen, cytotoxicity control for HCV replication inhibitor project, CellTiter-Glo luminescence, basal, 48 h (AID 1143).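 Further: Huh7 hepatoma cells carrying a hepatitis C replication reporter with no stimulus; test concentration not given here.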 Particulars: Huh7 HCV replicon, higher = more signal, called active from +8 up or from −8 down.
Assay [3] can be described thus: P. aeruginosa biofilm formation inhibitors, primary screen, PAO1 strain, BacTiter-Glo luminescence, LB-PBS (AID 1144). As to conditions: 12 h, higher = more signal.
Assay [4] in a line: CREB reporter modulators without forskolin, primary screen, cell-based, PC12, CRE-LacZ reporter, unstimulated (AID 1145). Particulars: no forskolin, luminescence, 4.5 h, higher = more signal, called active from +8 up or from −8 down.
Assay [5] in a line: CREB reporter modulators under forskolin, primary screen, cell-based, PC12, CRE-LacZ reporter, forskolin-stimulated (AID 1146).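 Further: PC12 cells with 6xCRE LacZ reporter stimulated by forskolin 10 µM; beta-galactosidase reporter signal reflecting CREB driven transcription.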 As to conditions: luminescence, 4.5 h, higher = more signal, called active from +8 up or from −8 down.
For assay [6], the target named is Streptavidin (Streptomyces avidinii) (UniProt P22629). Put plainly: streptavidin binders on small-molecule microarray, primary screen, artefact control for SMM compound annotation, biophysical, 635/667 nm fluorescence (AID 1147).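 Further: signal reflects streptavidin binding to arrayed compounds as a control protein.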 As to conditions: streptavidin binding, higher = more signal.
Streptavidin (Streptomyces avidinii), sequence (P22629 whole entry, looked up): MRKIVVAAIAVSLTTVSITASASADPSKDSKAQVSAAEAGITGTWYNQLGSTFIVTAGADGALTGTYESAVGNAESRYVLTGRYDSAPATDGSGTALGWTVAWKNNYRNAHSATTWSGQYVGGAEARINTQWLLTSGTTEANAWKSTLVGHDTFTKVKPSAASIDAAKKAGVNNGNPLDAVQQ
The nature of assay [7]: small-molecule binders of probe aInhba, primary screen, biochemical, small-molecule microarray, 635/667 nm fluorescence (AID 1148).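 Further: score merges 667nm spot fluorescence with signal-to-noise for antibody binding to printed compounds.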 As to conditions: higher = more signal.
Assay [8] addresses Torsin-1A (Homo sapiens) (UniProt O14656). Put plainly: torsin A binders from cell lysate, primary screen, small-molecule microarray, wild-type, 635/667 nm (AID 1149). Particulars: COS7 hTOR1A-WT lysate, 635 nm fluorescence, higher = more signal.
Assay [9] has the same target. Put plainly: small-molecule binders of mutant TOR1A in lysate, primary screen, cell lysate, small-molecule microarray, COS7 lysate, 635/667 nm fluorescence (AID 1150).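 Further: score pools 667 nm emission and signal to noise measuring lysate protein binding.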 Particulars: COS7 hTOR1A mutant lysate, 635 nm fluorescence, higher = more signal.
For assay [10], the system named is Sonic hedgehog protein (Shh). Put plainly: small-molecule binders of Shh protein, primary screen, biochemical, small-molecule microarray, 635/667 nm fluorescence (AID 1151).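 Further: Shh protein binding to compounds spotted on small-molecule microarray slides; score combines spot fluorescence intensity with signal-to-noise across triplicate slides.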 As to conditions: small-molecule microarray binding, 635 nm fluorescence; higher = more signal.
Assay [11] can be described thus: E. coli DRC41 culture turbidity changes, primary screen, E. coli filamentation inducer project, strain DRC41, OD650, 48 h (AID 1152).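 Further: E. coli MC1000 strain DRC41 lacking acrAB efflux pump and sulA.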 Particulars: E. coli DRC41 (acrAB sulA), higher = more signal, called active from +8 up or from −8 down.
Assay [12] in a line: small-molecule binders of probe aLefty1, primary screen, biochemical, small-molecule microarray, 635/667 nm fluorescence (AID 1153).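 Further: score merges spot fluorescence with signal-to-noise ratio from the scanned slide images.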 Particulars: higher = more signal.
A short description of assay [13]: PSAC antagonists in infected red cells, primary screen, cell-based, P. falciparum Indochina, OD700, 1 h (AID 1154). As to conditions: P. falciparum Indochina infected RBC osmotic lysis, higher = more signal, called active from +8 up or from −8 down.
The nature of assay [14]: PSAC antagonists in infected red cells, primary screen, cell-based, P. falciparum Indochina, OD700, 2 h (AID 1155).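 Further: lysis reports solute entry through the parasite surface anion channel PSAC; channel blockers reduce lysis of infected cells.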 As to conditions: P. falciparum Indochina infected erythrocytes, osmotic lysis OD700; higher = more signal, called active from +8 up or from −8 down.
A short description of assay [15]: osmotic lysis modulators in infected erythrocytes, primary screen, PSAC antagonist project, cell-based, P. falciparum Indochina, OD700, 3 h (AID 1156). As to conditions: higher = more signal, called active from +8 up or from −8 down.
The nature of assay [16]: PSAC antagonists in infected red cells, primary screen, cell-based, P. falciparum Indochina, OD700, 18 h (AID 1157). As to conditions: P. falciparum Indochina infected erythrocytes, osmotic lysis OD700, 18 h; higher = more signal, called active from +8 up or from −8 down.
Assay [17] can be described thus: modulators of S6 phosphorylation in cells, primary screen, cell-based, A549, cytoblot, luminescence, serum-stimulated (AID 1158).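 Further: serum-stimulated A549 lung adenocarcinoma cells; signal is phosphorylated S6 detected by cytoblot immunostaining with HRP secondary.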 Particulars: A549 phospho-S6 cytoblot, 5 h, higher = more signal.
Assay [18] has as its target NADPH oxidase 2 (Homo sapiens) (UniProt P04839). Put plainly: NOX2-dependent H2O2 signal modulators, primary screen, NOX inhibitor project, cell-based, HEK293-NOX2, PMA-stimulated, Amplex Red fluorescence (AID 1159). Further: test concentration not given here. Particulars: 45 min, higher = more signal, called active from +8 up or from −8 down.
Assay [19] deals with NADPH oxidase 4 (Homo sapiens) (UniProt Q9NPH5). Kind of assay: NOX4-dependent H2O2 signal modulators, primary screen, NOX inhibitor project, cell-based, HEK293-NOX4, tetracycline-induced, Amplex Red fluorescence (AID 1160). As to conditions: 45 min, higher = more signal, called active from +8 up or from −8 down.
NADPH oxidase 4 (Homo sapiens), sequence (Q9NPH5 whole entry, looked up): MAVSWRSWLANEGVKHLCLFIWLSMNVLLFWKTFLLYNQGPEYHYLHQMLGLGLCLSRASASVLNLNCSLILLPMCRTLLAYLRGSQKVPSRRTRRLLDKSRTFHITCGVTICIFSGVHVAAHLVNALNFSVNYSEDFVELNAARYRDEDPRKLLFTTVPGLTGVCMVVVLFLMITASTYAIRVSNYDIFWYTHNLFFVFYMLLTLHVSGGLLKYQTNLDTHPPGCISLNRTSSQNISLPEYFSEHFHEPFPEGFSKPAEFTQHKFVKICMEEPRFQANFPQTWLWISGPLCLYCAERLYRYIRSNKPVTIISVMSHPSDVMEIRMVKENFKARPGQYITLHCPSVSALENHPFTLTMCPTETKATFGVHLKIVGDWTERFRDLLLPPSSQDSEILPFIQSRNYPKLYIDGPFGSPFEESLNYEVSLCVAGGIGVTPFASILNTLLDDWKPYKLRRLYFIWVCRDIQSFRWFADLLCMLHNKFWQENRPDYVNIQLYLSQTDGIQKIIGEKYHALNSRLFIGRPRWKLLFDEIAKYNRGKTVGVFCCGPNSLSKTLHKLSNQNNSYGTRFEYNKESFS
Assay [20] addresses NADPH oxidase 5 (Homo sapiens) (UniProt Q96PH1). Kind of assay: NOX5-dependent H2O2 signal modulators, primary screen, NOX inhibitor project, cell-based, HEK293-NOX5, Amplex Red fluorescence (AID 1161). As to conditions: HEK293-NOX5, ionomycin, 45 min, higher = more signal.

NADPH oxidase 5 (Homo sapiens), sequence (Q96PH1 whole entry, looked up): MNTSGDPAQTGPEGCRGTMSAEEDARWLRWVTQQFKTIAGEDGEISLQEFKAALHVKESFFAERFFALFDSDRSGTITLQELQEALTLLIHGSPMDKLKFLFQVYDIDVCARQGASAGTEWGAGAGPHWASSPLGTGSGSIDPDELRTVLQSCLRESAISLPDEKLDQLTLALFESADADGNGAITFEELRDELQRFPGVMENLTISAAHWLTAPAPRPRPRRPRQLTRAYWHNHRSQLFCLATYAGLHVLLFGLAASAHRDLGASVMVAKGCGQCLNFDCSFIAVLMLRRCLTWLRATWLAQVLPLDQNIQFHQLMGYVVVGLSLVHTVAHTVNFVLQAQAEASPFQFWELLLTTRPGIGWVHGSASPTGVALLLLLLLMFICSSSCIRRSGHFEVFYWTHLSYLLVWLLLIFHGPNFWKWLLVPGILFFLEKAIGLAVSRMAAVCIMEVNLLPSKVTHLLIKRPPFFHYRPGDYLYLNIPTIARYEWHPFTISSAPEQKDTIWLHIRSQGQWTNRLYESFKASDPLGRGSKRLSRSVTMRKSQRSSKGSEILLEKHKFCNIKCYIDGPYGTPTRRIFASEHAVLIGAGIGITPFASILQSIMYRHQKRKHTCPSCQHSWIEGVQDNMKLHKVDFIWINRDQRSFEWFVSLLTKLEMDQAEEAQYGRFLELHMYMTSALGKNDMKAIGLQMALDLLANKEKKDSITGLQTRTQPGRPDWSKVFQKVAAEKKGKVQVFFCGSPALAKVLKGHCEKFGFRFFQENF
Torsin-1A (Homo sapiens), sequence (O14656 whole entry, looked up): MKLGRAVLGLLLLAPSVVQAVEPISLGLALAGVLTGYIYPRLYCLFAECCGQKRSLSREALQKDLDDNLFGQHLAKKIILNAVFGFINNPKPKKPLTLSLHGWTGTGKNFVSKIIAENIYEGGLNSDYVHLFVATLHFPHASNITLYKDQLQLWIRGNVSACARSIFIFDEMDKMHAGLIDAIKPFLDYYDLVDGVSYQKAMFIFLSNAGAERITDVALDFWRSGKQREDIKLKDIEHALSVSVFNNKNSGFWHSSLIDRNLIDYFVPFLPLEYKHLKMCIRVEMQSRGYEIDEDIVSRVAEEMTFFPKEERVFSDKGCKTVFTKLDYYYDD
NADPH oxidase 2 (Homo sapiens), sequence (P04839 whole entry, looked up): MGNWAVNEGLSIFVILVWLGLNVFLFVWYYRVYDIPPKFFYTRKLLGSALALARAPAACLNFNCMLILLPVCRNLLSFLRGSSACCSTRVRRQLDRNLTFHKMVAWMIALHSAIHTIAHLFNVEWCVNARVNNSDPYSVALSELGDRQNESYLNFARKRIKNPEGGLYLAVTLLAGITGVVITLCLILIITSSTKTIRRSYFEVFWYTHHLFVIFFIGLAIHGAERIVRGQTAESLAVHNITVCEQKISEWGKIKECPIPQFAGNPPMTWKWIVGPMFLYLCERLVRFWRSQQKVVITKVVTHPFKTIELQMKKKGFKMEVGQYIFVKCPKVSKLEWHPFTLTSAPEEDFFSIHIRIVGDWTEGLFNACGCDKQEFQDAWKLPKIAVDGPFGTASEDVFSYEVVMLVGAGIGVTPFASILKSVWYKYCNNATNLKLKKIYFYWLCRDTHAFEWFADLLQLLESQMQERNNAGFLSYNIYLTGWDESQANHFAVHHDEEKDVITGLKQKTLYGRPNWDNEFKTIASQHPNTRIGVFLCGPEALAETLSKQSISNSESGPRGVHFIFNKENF

In the case of `CC(C)Cc1ccc(CN2CC[C@@H](N)C2)cc1`, the composite z-score is -0.544 in [1]; -1.27 in [6]; -0.0357 in assay [7]; -1.79 in assay [8]; -0.677 in assay [9]; -0.0963 in assay [10]. In assay [12], this compound showed a composite z-score of -0.0969. Also, the z-score is -3.26 (inactive) in assay [2]; -1.53 (inactive) in assay [3]; -0.688 (inactive) in assay [4]; 1.52 (inactive) in assay [5]; -3.85 (inactive) in assay [11]; 0.483 (inactive) in assay [13]. The z-score was 0.933 (inactive) in assay [14]; -0.285 (inactive) in assay [15]; 0.525 (inactive) in [16]; 0.412 in assay [17]; -0.0323 (inactive) in assay [18]; -0.535 (inactive) in assay [19]. For the same compound, the z-score in assay [20] was -1.29.

Take `O=C1[C@@]23C=C(Br)[C@H](C[C@@H]2COC3)[C@]12CO2`: the composite z-score in [1] is -0.139; in [6], -1.08; in assay [7], -0.204; in assay [8], -0.672; in assay [9], -0.666; in assay [10], -0.0003. The compound further showed a composite z-score in assay [12] of 0.151. Moreover, the z-score was -0.38 (inactive) in [2]; -0.00184 (inactive) in assay [3]; 1.04 (inactive) in assay [4]; 1.78 (inactive) in assay [5]; -0.508 (inactive) in [11]; 0.483 (inactive) in assay [13]. Besides, the z-score in assay [14] was -0.0352 (inactive); in assay [15], -0.103 (inactive); in assay [16], -0.334 (inactive); in assay [17], 0.424; in [18], 0.447 (inactive); in assay [19] it was -1.92 (inactive). The compound further registered a z-score in assay [20] of -4.05.

On to `O=C1C[C@@](C(=O)NCc2ccccc2)(c2ccc([N+](=O)[O-])cc2)[C@@H](c2ccc(CO)cc2)N1CC12CC3CC(CC(C3)C1)C2`, for which the composite z-score in assay [1] was 0.38; in [6], -0.243; in [7], -0.189; in assay [8], 0.352; in assay [9], 0.368; in assay [10], 1.99. The compound also showed a composite z-score in assay [12] of -0.287. Moreover, the z-score in [2] is -4.73 (inactive); in assay [3], 0.657 (inactive); in assay [4], 0.674 (inactive); in assay [5], -0.841 (inactive); in [11] it was 0.874 (inactive); in [13], 5.33 (inactive). Moreover, the z-score in assay [14] is 0.786 (inactive); in assay [15], 3.76 (inactive); in [16], 0.674 (inactive); in assay [17], -0.0355; in [18] it was 0.208 (inactive); in assay [19] it was -0.821 (inactive). The compound also registered a z-score in assay [20] of 1.1.

On to `C#CCNCc1ccccc1`, for which the composite z-score was -0.0766 in assay [1]; 0.202 in assay [6]; -0.134 in assay [7]; 0.335 in assay [8]; 0.442 in assay [9]; 0.442 in [10]. The composite z-score in assay [12] was -0.235. Further, the z-score in [2] is -0.0359 (inactive); in assay [3] it was 1.16 (inactive); in assay [4], -0.882 (inactive); in [5] it was 0.531 (inactive); in assay [11] it was -0.131 (inactive); in [13], 0.229 (inactive). In addition, the z-score is 0.876 (inactive) in assay [14]; -0.116 (inactive) in assay [15]; 0.409 (inactive) in assay [16]; -0.255 in [17]; -12.1 (active) in assay [18]; -0.493 (inactive) in [19]. Moreover, the z-score in [20] worked out at 0.615.

For `COC(=O)[C@@]1(Cc2ccccc2)[C@H]2c3cc(C(=O)N4CCCC4)n(Cc4ccc(O)c(OC)c4)c3C[C@H]2CN1C(=O)c1ccccc1`, the composite z-score was 0.343 in [1]; 0.211 in [6]; 0.198 in assay [7]; -0.0034 in assay [8]; 0.0381 in assay [9]; -1.39 in [10]. This compound also returned a composite z-score in assay [12] of 0.0147. Moreover, the z-score in assay [2] is -2.34 (inactive); in assay [3], 0.633 (inactive); in assay [4], 2.5 (inactive); in assay [5], 0.333 (inactive); in [11], -1.64 (inactive); in [13] it was 3.85 (inactive). Moreover, the z-score in [14] was 0.496 (inactive); in assay [15], 0.393 (inactive); in [16], 0.618 (inactive); in [17], -0.347; in [18] it was -2.57 (inactive); in assay [19] it was -6.07 (inactive). The same compound displayed a z-score in assay [20] of -3.82.
